Laboratory results as given in article PMC11006913.
Residue numbers refer to the chain shown, from its start.

Tests used:
Assay in all cases: PBM; 200 nM protein, PBS
Details in all cases: dsDNA, one strand shown
NKX2-5 [1] = target: NKX2-5 (Homo sapiens, UniProt P52952 125-210, R139K)
PAX4 [2] = target: T1, PAX4 (Homo sapiens, UniProt O43316 9-242, R200K)
T1 sequence: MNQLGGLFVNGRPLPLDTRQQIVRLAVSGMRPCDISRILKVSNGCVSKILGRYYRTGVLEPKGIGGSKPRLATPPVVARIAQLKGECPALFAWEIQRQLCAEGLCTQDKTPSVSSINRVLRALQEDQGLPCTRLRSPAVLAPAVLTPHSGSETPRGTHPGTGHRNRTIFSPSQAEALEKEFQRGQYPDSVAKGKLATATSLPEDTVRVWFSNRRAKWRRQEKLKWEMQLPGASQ

PAX4 [3] = target: T2, PAX4 (Homo sapiens, UniProt O43316 9-242)
T2 sequence: T1 sequence with K192R

ALX3 [4] = target: ALX3 (Homo sapiens, UniProt O95076 139-225, N203Q)
Chain of ALX3 (Homo sapiens, UniProt O95076 139-225, N203Q) (O95076 139-225 N203Q): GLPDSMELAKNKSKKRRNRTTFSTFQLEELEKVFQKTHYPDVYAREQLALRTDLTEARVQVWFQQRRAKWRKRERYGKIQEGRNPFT

PAX4 [5] = target: T3, PAX4 (Homo sapiens, UniProt O43316 9-242, R200Q)
T3 sequence: T1 sequence with K192Q

PAX4 [6] = target: T4, PAX4 (Homo sapiens, UniProt O43316 9-242, F177V)
T4 sequence: T1 sequence with F169V, K192R

ALX3 [7] = target: ALX3 (Homo sapiens, UniProt O95076 139-225)
Chain of ALX3 (Homo sapiens, UniProt O95076 139-225) (O95076 139-225): as the sequence (O95076 139-225 N203Q) above, with Q65N counted along it

PAX4 [8] = target: T5, PAX4 (Homo sapiens, UniProt O43316 9-242, F177Y)
T5 sequence: T1 sequence with F169Y, K192R

ALX3 [9] = target: ALX3 (Homo sapiens, UniProt O95076 139-225, L168Q)
Chain of ALX3 (Homo sapiens, UniProt O95076 139-225, L168Q) (O95076 139-225 L168Q): as the sequence (O95076 139-225 N203Q) above, with L30Q, Q65N counted along it

ALX3 [10] = target: ALX3 (Homo sapiens, UniProt O95076 139-225, L168V)
Chain of ALX3 (Homo sapiens, UniProt O95076 139-225, L168V) (O95076 139-225 L168V): as the sequence (O95076 139-225 N203Q) above, with L30V, Q65N counted along it

PAX4 [11] = target: T6, PAX4 (Homo sapiens, UniProt O43316 9-242, R227W)
T6 sequence: T1 sequence with K192R, R219W

ALX3 [12] = target: ALX3 (Homo sapiens, UniProt O95076 139-225, N203S)
Chain of ALX3 (Homo sapiens, UniProt O95076 139-225, N203S) (O95076 139-225 N203S): as the sequence (O95076 139-225 N203Q) above, with Q65S counted along it

NKX2-5 [13] = target: NKX2-5 (Homo sapiens, UniProt P52952 125-210)
Chain of NKX2-5 (Homo sapiens, UniProt P52952 125-210) (P52952 125-210): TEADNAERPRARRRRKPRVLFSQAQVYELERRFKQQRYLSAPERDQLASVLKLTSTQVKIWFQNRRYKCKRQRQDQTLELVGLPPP

ALX4 [14] = target: ALX4 (Homo sapiens, UniProt Q9H161 200-286)
Chain of ALX4 (Homo sapiens, UniProt Q9H161 200-286) (Q9H161 200-286): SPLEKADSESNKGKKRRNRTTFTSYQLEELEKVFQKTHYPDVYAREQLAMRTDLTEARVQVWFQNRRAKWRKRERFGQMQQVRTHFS

ALX4 [15] = target: ALX4 (Homo sapiens, UniProt Q9H161 200-286, Q225E)
Chain of ALX4 (Homo sapiens, UniProt Q9H161 200-286, Q225E) (Q9H161 200-286 Q225E): as the sequence (Q9H161 200-286) above, with Q26E counted along it

PRRX1 [16] = target: PRRX1 (Homo sapiens, UniProt P54821 80-166, F113S)
Chain of PRRX1 (Homo sapiens, UniProt P54821 80-166, F113S) (P54821 80-166 F113S): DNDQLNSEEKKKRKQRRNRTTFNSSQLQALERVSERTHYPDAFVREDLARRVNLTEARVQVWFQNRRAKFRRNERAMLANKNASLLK

PRRX1 [17] = target: PRRX1 (Homo sapiens, UniProt P54821 80-166)
Chain of PRRX1 (Homo sapiens, UniProt P54821 80-166) (P54821 80-166): as the sequence (P54821 80-166 F113S) above, with S34F counted along it

HOXA4 [18] = target: HOXA4 (Homo sapiens, UniProt Q00056 201-287, W262R)
Chain of HOXA4 (Homo sapiens, UniProt Q00056 201-287, W262R) (Q00056 201-287 W262R): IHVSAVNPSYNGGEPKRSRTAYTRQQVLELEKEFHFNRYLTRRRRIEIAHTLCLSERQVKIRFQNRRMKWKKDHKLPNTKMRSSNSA

HOXA2 [19] = target: HOXA2 (Homo sapiens, UniProt O43364 129-215, R185T)
Chain of HOXA2 (Homo sapiens, UniProt O43364 129-215, R185T) (O43364 129-215 R185T): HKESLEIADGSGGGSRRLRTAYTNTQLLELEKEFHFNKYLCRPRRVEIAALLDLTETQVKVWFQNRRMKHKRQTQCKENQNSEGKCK

HOXA4 [20] = target: HOXA4 (Homo sapiens, UniProt Q00056 201-287, R217L)
Chain of HOXA4 (Homo sapiens, UniProt Q00056 201-287, R217L) (Q00056 201-287 R217L): as the sequence (Q00056 201-287 W262R) above, with R17L, R62W counted along it

HOXA2 [21] = target: HOXA2 (Homo sapiens, UniProt O43364 129-215, R185K)
Chain of HOXA2 (Homo sapiens, UniProt O43364 129-215, R185K) (O43364 129-215 R185K): as the sequence (O43364 129-215 R185T) above, with T57K counted along it

HOXA4 [22] = target: HOXA4 (Homo sapiens, UniProt Q00056 201-287)
Chain of HOXA4 (Homo sapiens, UniProt Q00056 201-287) (Q00056 201-287): as the sequence (Q00056 201-287 W262R) above, with R62W counted along it

HOXA2 [23] = target: HOXA2 (Homo sapiens, UniProt O43364 129-215, Y150S)
Chain of HOXA2 (Homo sapiens, UniProt O43364 129-215, Y150S) (O43364 129-215 Y150S): as the sequence (O43364 129-215 R185T) above, with Y22S, T57R counted along it

HOXA4 [24] = target: HOXA4 (Homo sapiens, UniProt Q00056 201-287, W262F)
Chain of HOXA4 (Homo sapiens, UniProt Q00056 201-287, W262F) (Q00056 201-287 W262F): as the sequence (Q00056 201-287 W262R) above, with R62F counted along it

HOXA2 [25] = target: HOXA2 (Homo sapiens, UniProt O43364 129-215)
Chain of HOXA2 (Homo sapiens, UniProt O43364 129-215) (O43364 129-215): as the sequence (O43364 129-215 R185T) above, with T57R counted along it

HOXD13 [26] = target: HOXD13 (Homo sapiens, UniProt P35453 263-343, T313R)
Chain of HOXD13 (Homo sapiens, UniProt P35453 263-343, T313R) (P35453 263-343 T313R): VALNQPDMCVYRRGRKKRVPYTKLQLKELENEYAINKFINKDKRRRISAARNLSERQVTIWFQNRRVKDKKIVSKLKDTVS

HOXD13 [27] = target: HOXD13 (Homo sapiens, UniProt P35453 263-343)
Chain of HOXD13 (Homo sapiens, UniProt P35453 263-343) (P35453 263-343): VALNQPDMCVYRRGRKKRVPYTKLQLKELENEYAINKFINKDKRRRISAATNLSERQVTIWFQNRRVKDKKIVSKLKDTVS

HOXD13 [28] = target: HOXD13 (Homo sapiens, UniProt P35453 263-343, T313A)
Chain of HOXD13 (Homo sapiens, UniProt P35453 263-343, T313A) (P35453 263-343 T313A): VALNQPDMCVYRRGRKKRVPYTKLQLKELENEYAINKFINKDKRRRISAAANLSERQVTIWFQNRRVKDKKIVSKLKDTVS

Chain of NKX2-5 (Homo sapiens, UniProt P52952 125-210, R139K) (P52952 125-210 R139K): as the sequence (P52952 125-210) above, with R15K counted along it

Sequence: GCTGGGCC
- binding signal (NKX2-5 [1]): 8.63 upbm affinity estimate (log intensity, higher = more binding, comparable within an allelic series)
- binding signal (PAX4 [2]): 9.06 upbm affinity estimate (log intensity, higher = more binding, comparable within an allelic series)
- binding signal (PAX4 [3]): 9.06 upbm affinity estimate (log intensity, higher = more binding, comparable within an allelic series)
- binding signal (ALX3 [4]): 7.66 upbm affinity estimate (log intensity, higher = more binding, comparable within an allelic series)
- binding signal (PAX4 [5]): 9.13 upbm affinity estimate (log intensity, higher = more binding, comparable within an allelic series)
- binding signal (PAX4 [6]): 8.94 upbm affinity estimate (log intensity, higher = more binding, comparable within an allelic series)
- binding signal (ALX3 [7]): 7.62 upbm affinity estimate (log intensity, higher = more binding, comparable within an allelic series)
- binding signal (PAX4 [8]): 9.03 upbm affinity estimate (log intensity, higher = more binding, comparable within an allelic series)
- binding signal (ALX3 [9]): 7.58 upbm affinity estimate (log intensity, higher = more binding, comparable within an allelic series)
- binding signal (ALX3 [10]): 7.61 upbm affinity estimate (log intensity, higher = more binding, comparable within an allelic series)
- binding signal (PAX4 [11]): 9.05 upbm affinity estimate (log intensity, higher = more binding, comparable within an allelic series)
- binding signal (ALX3 [12]): 7.64 upbm affinity estimate (log intensity, higher = more binding, comparable within an allelic series)
- binding signal (NKX2-5 [13]): 8.61 upbm affinity estimate (log intensity, higher = more binding, comparable within an allelic series)

Sequence: GCGTGCGA
- binding signal (NKX2-5 [1]): 8.9 upbm affinity estimate (log intensity, higher = more binding, comparable within an allelic series)
- binding signal (ALX4 [14]): 7.96 upbm affinity estimate (log intensity, higher = more binding, comparable within an allelic series)
- binding signal (ALX4 [15]): 8.17 upbm affinity estimate (log intensity, higher = more binding, comparable within an allelic series)
- binding signal (NKX2-5 [13]): 8.92 upbm affinity estimate (log intensity, higher = more binding, comparable within an allelic series)

Sequence: AGCCGACA
- binding signal (NKX2-5 [1]): 8.87 upbm affinity estimate (log intensity, higher = more binding, comparable within an allelic series)
- binding signal (PRRX1 [16]): 9.45 upbm affinity estimate (log intensity, higher = more binding, comparable within an allelic series)
- binding signal (PRRX1 [17]): 9.49 upbm affinity estimate (log intensity, higher = more binding, comparable within an allelic series)
- binding signal (NKX2-5 [13]): 9.05 upbm affinity estimate (log intensity, higher = more binding, comparable within an allelic series)

Sequence: CCCCCAAC
- binding signal (NKX2-5 [1]): 8.66 upbm affinity estimate (log intensity, higher = more binding, comparable within an allelic series)
- binding signal (HOXA4 [18]): 9.78 upbm affinity estimate (log intensity, higher = more binding, comparable within an allelic series)
- binding signal (HOXA2 [19]): 6.99 upbm affinity estimate (log intensity, higher = more binding, comparable within an allelic series)
- binding signal (HOXA4 [20]): 9.67 upbm affinity estimate (log intensity, higher = more binding, comparable within an allelic series)
- binding signal (HOXA2 [21]): 10.3 upbm affinity estimate (log intensity, higher = more binding, comparable within an allelic series)
- binding signal (HOXA4 [22]): 9.61 upbm affinity estimate (log intensity, higher = more binding, comparable within an allelic series)
- binding signal (HOXA2 [23]): 10.3 upbm affinity estimate (log intensity, higher = more binding, comparable within an allelic series)
- binding signal (HOXA4 [24]): 9.75 upbm affinity estimate (log intensity, higher = more binding, comparable within an allelic series)
- binding signal (HOXA2 [25]): 6.95 upbm affinity estimate (log intensity, higher = more binding, comparable within an allelic series)
- binding signal (NKX2-5 [13]): 8.6 upbm affinity estimate (log intensity, higher = more binding, comparable within an allelic series)

Sequence: CAGCCCGG
- binding signal (NKX2-5 [1]): 8.37 upbm affinity estimate (log intensity, higher = more binding, comparable within an allelic series)
- binding signal (HOXA2 [19]): 7.16 upbm affinity estimate (log intensity, higher = more binding, comparable within an allelic series)
- binding signal (HOXD13 [26]): 9.5 upbm affinity estimate (log intensity, higher = more binding, comparable within an allelic series)
- binding signal (HOXA2 [21]): 10.1 upbm affinity estimate (log intensity, higher = more binding, comparable within an allelic series)
- binding signal (HOXD13 [27]): 9.67 upbm affinity estimate (log intensity, higher = more binding, comparable within an allelic series)
- binding signal (HOXD13 [28]): 9.74 upbm affinity estimate (log intensity, higher = more binding, comparable within an allelic series)
- binding signal (HOXA2 [23]): 10.3 upbm affinity estimate (log intensity, higher = more binding, comparable within an allelic series)
- binding signal (HOXA2 [25]): 7.06 upbm affinity estimate (log intensity, higher = more binding, comparable within an allelic series)
- binding signal (NKX2-5 [13]): 8.35 upbm affinity estimate (log intensity, higher = more binding, comparable within an allelic series)
